About 79,000 compounds went through this panel and 15% of them were active in at least one assay; those are over-represented in the sample as a whole. Unmarked numbers belong to inactive results. Active and inactive are the calls of the source. No stated cut-off is given here; in the data, active means growth inhibition above about 70%; inactive means the rest.
Columns and labels:
[1] = NCI Yeast Anticancer Drug Screen. Data for the rad50 strain (AID 155);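 further: 0% = growth of vehicle-only cultures of the same strain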; details: S. cerevisiae rad50 strain growth inhibition; at 50.0 µM; active compounds read high
Summary of the method: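 Readout: growth inhibition relative to vehicle-treated cultures. Compound exposure was carried out in a genetically defined yeast strain deficient in DNA damage repair.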

[2] = NCI Yeast Anticancer Drug Screen. Data for the mec2-1 strain (AID 157); details: S. cerevisiae mec2-1 strain, at 50.0 µM, active compounds read high
Summary of the method: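 Growth inhibition is read against vehicle-treated controls after compound exposure of the mec2-1 yeast strain, which is defective in DNA damage repair or cell cycle control.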

[3] = NCI Yeast Anticancer Drug Screen. Data for the sgs1 mgt1 strain (AID 161);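 further: 0% = growth of cultures given vehicle only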; details: S. cerevisiae sgs1 mgt1 strain, at 50.0 µM, active compounds read high
Summary of the method: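 Yeast cells carrying a defined DNA-repair defect were exposed to test compounds. Growth inhibition was measured relative to vehicle-treated controls.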

[4] = NCI Yeast Anticancer Drug Screen. Data for the cln2 rad14 strain (AID 165);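 further: 0% = growth equal to vehicle treated cultures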; details: S. cerevisiae cln2 rad14 strain, at 50.0 µM, active compounds read high
Summary of the method: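 Growth inhibition, relative to vehicle-treated controls, is the read-out. The test organism is a yeast strain with defined genetic alterations, cln2 rad14.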

[5] = NCI Yeast Anticancer Drug Screen. Data for the bub3 strain (AID 167); details: S. cerevisiae bub3 mutant strain, at 50.0 µM, active compounds read high
Summary of the method: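 Readout: yeast growth inhibition, expressed relative to vehicle-only wells. The test organism is a mutant strain from a panel with lesions in DNA repair or checkpoint genes.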

[6] = NCI Yeast Anticancer Drug Screen. Data for the mlh1 rad18 strain (AID 175); details: S. cerevisiae mlh1 rad18 strain growth inhibition; at 50.0 µM; active compounds read high
Summary of the method: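 Cells of a genetically altered yeast strain, deficient in DNA damage repair, were treated with compound. Their growth was then compared with that of vehicle-treated cultures to give inhibition.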

| SMILES | growth inhibition [1] | growth inhibition [2] | growth inhibition [3] | growth inhibition [4] | growth inhibition [5] | growth inhibition [6] |
| --- | --- | --- | --- | --- | --- | --- |
| Nc1ncnc(Nc2ccc(S(=O)(=O)O)cc2)n1 | -35.9% | -32.6% | -31.1% | -1.25% | -34.9% | – |
| C=C1C(=O)OC2/C=C(/CO)C3(O)CC(O)C(C)(CC(OC(=O)/C(C)=C/C)C12)O3 (configuration not stated) | 7.2% | -13.9% | 14.9% | 17.4% | 0.85% | – |
| Cc1ccc(N=C2SC(c3ccc(C)cc3)(c3ccc(C)cc3)c3ccccc32)cc1 | -35% | 11.2% | -3.9% | -4.75% | -7.15% | – |
| C=CCN1C(=O)C(c2ccccc2)(c2ccccc2)NC1=S | 1.7% | -32.9% | -32.1% | -20.1% | -30.6% | – |
| NNC(=O)c1ccc(-c2ccc[nH]2)[nH]1 | 10.7% | 0.7% | -20.9% | -75.5% | -14.4% | – |
| CC1CC[N-]C(N)N1.CC1CC[N-]C(N)N1.[Cl][Pd][Cl] (configuration not stated) | -3.5% | -0.4% | 6.75% | -34.4% | -0.15% | – |
| O=C(CC(=O)CC(O)(C(F)(F)F)C(F)(F)F)CC(O)(C(F)(F)F)C(F)(F)F | 73.1% (active) | 65.1% | 79.8% (active) | 59% | 55.9% | – |
| CC1=CC(=O)N2C(OC[C@@H]2c2ccccc2)O1 (some centres not stated) | 3.5% | -11.8% | -12.9% | 9.95% | -18.9% | – |
| CCC(=O)N1NC(=O)C(CC)(CC)C1=O | -1.95% | -26.2% | 11.1% | 10.7% | -2.3% | – |
| CCOC(=O)CCC(=O)c1ccc2cc(OC)ccc2c1 | 5.55% | 25.2% | 11.8% | -36% | 34.9% | – |
| CC12CCC3C(CCC4CCCCC43C)C1CCC2CO (configuration not stated) | 21.8% | 16.4% | 17.8% | -11.3% | 23.2% | – |
| NC(CCOCCP(=O)(O)CCOCCC(N)C(=O)O)C(=O)O (configuration not stated) | -42% | -20.8% | -27.1% | -4.5% | -8.95% | – |
| C1CSCCSCCSCCSC1 | -8.05% | -24.4% | -13.7% | -18.3% | 31.9% | – |
| O=C(NCCCCCCNC(=O)OCCSCCn1cc(C(=O)NC(=O)OCc2ccccc2)c(=O)[nH]c1=O)OCCSCCn1cc(C(=O)NC(=O)OCc2ccccc2)c(=O)[nH]c1=O | -21.3% | -23.6% | 2.6% | 2.55% | – | – |
| CCCCC(/C=C(/C)C(=O)O)CC (configuration not stated) | 6.9% | 1.6% | 3.9% | -1.8% | 3.3% | – |
| CN1CN=C(Sc2ccc(Cl)cc2[N+](=O)[O-])NC1 | -22.2% | -35.9% | -22.1% | -5% | -6.9% | – |
| CC(N)c1ccc2ccccc2c1O (configuration not stated) | -3.95% | -7.05% | 8.8% | -11.2% | -6% | – |
| c1ccc(-c2cc(-c3ccccc3)nc(-c3ccncc3)c2)cc1 | -16.1% | -35.3% | 2.9% | 13.8% | 1.55% | – |
| COC1(OC)C2(Cl)C(Cl)=C(Cl)C1(Cl)C1C=CC=CC12 (configuration not stated) | -19.9% | -14.2% | -14.3% | 5.55% | -18.6% | -35.3% |
| CN(C)CNc1ncnc2onc(-c3ccccc3)c12 | 10.1% | 14.5% | 13.7% | 11.6% | -5.5% | -4.15% |
| COc1ccc2cc1Oc1cc3c(cc1OC)CC[N+](C)(C)C3Cc1ccc(cc1)Oc1c(OC)c(OC)cc3c1C(C2)[N+](C)(C)CC3 (configuration not stated) | -29.4% | -16.4% | -46.2% | 10.8% | -22.9% | -19.3% |

— PubChem BioAssay (NCI)
